Measured values taken from PubChem BioAssay (EPA / NIEHS).
Values joined by “and” are separate entries in the source; they are usually repeats but may differ in a detail not shown here. Equal entries are not always repeated. Records with an inconclusive call do not appear. A structure can be active in one record and inactive in another. Active and inactive are the calls of the source. How the source made its calls: active means hit-call score of the fitted dose curve at least 0.9, where 1 is the maximum; inconclusive means response in the unintended direction; inactive means score below 0.9.

biological target: human CYP19A1, CYP19A1 (gene 1588) (UniProt P11511); assay: NVS_ADME_hCYP19A1: NovaScreen (NVS) CYP450-related Enzyme Activity (ADME) Assay for human CYP19A1 (AID 2283098);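 on AC50: potency for inhibitors seen as loss of fluorescent enzyme signal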
Outline: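 Recombinant enzyme in a cell-free format, read 0.5 h after dosing by fluorescence from a fluorogenic substrate. Loss of signal was fitted against acetonitrile as baseline. Primary screen in duplicate at 10 uM, actives then tested in concentration series.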

human CYP19A1, CYP19A1 (gene 1588), sequence (P11511 whole entry, looked up): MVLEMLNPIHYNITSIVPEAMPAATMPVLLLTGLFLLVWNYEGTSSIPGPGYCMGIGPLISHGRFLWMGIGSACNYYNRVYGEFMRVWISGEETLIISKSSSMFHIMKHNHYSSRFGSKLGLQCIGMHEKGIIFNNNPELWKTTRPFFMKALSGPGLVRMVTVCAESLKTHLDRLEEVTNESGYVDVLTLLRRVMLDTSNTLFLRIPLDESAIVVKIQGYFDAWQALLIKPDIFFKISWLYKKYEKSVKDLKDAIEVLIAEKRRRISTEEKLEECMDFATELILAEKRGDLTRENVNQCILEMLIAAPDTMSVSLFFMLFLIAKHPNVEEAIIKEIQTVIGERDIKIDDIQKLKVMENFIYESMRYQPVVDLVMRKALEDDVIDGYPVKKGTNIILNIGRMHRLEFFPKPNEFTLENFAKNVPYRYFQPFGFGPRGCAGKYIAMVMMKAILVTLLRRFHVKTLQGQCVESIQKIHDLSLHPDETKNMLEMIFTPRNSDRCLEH

Row | Compound | AC50 | outcome
1 | CC(C)(C)C(O)C(Oc1ccc(Cl)cc1)n1cncn1 (centres undefined) | 7.34 µM (active) and 2.41 µM (active) | 
2 | O=C(O)C(F)(F)C(F)(F)C(F)(F)C(F)(F)C(F)(F)C(F)(F)C(F)(F)F |  | inactive
3 | O=S(=O)(O)C(F)(F)C(F)(F)C(F)(F)C(F)(F)C(F)(F)C(F)(F)C(F)(F)C(F)(F)F | 5.35 µM (active) | inactive
